Assay results published in PubChem BioAssay.
Activity calls are given as the source filed them.

Experiments:
[1] = system: PRMT1 (protein arginine N-methyltransferase 1); assay: PRMT1 binders on small-molecule microarrays, primary screen, biochemical, small-molecule microarray, 635 nm fluorescence (AID 1088); conditions: small-molecule microarray binding, higher = more signal;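 also: binding of Prmt1 protein to compounds spotted on small-molecule microarray slides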
[2] = yeast growth modulation, basal conditions, primary screen, YJM789 clinical isolate, OD600, 24 h (AID 1089);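 also: growth of clinical yeast isolate S. cerevisiae YJM 789 seeded 1000 cells per well; test concentration not given here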; conditions: S. cerevisiae YJM789 growth, higher = more signal, called active from +8 up or from −8 down
[3] = fission yeast growth modulation, primary screen, strain 972, OD600, 24 h, no modulator (AID 1090);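 also: basal condition with compound alone and no growth modifier present; test concentration not given here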; conditions: S. pombe 972 growth, higher = more signal, called active from +8 up or from −8 down
[4] = S. cerevisiae growth modulation with rapamycin, primary screen, strain BY4716, OD600, 96 h (AID 1091); conditions: higher = more signal, called active from +8 up or from −8 down; also: test concentration not given here
[5] = biological target: Torsin-1A-interacting protein 2 (Homo sapiens) (UniProt Q8NFQ8); assay: LULL1 binders on small-molecule microarray, primary screen, cell lysate, human LULL1 lysate, 635/667 nm fluorescence (AID 1092); conditions: hLULL1 lysate binding, 635 nm fluorescence, higher = more signal;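 also: probe is lysate of COS7 cells overexpressing human LULL1; score merges per-feature 667 nm fluorescence with signal-to-noise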
Torsin-1A-interacting protein 2 (Homo sapiens), sequence (Q8NFQ8 whole entry, looked up): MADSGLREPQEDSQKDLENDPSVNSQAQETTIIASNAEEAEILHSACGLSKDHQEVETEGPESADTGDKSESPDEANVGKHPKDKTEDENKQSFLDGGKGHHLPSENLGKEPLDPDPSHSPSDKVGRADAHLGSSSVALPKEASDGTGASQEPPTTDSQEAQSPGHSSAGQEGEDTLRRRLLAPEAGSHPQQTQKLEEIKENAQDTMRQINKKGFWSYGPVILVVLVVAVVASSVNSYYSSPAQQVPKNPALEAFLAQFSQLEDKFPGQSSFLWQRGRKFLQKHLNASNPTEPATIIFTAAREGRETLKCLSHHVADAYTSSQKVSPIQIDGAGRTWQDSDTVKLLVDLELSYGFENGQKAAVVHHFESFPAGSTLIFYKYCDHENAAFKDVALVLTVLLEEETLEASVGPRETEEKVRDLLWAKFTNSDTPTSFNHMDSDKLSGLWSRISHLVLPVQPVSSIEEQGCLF

[6] = E. coli growth modulation, two-sided OD650, primary screen, E. coli filamentation project, strain DRC41, 24 h (AID 1093); conditions: OD650, 24 h, higher = more signal, called active from +8 up or from −8 down;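 also: MC1000 strain lacking acrAB efflux and sulA so SOS filamentation is blocked; test concentration not given here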
[7] = small-molecule microarray binders of probe aLefty2, primary screen, biochemical, biotinylated probe, 635/667 nm fluorescence (AID 1094); conditions: higher = more signal;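 also: score merges spot fluorescence near 667 nm with spot signal-to-noise ratio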
[8] = system: Noggin (protein binding on small-molecule microarray); assay: Noggin binders on small-molecule microarray, primary screen, biochemical, 635/667 nm fluorescence (AID 1095); conditions: 635 nm fluorescence, higher = more signal;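 also: score merges 667 nm feature fluorescence with signal to noise over triplicate slides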
[9] = biological target: Neurogenic locus notch homolog protein 3 (Homo sapiens) (UniProt Q9UM47); assay: NOTCH3 binders on small-molecule microarray, primary screen, biochemical, 635/667 nm fluorescence (AID 1096); conditions: NOTCH3 binding, 635 nm fluorescence, higher = more signal
Neurogenic locus notch homolog protein 3 (Homo sapiens), sequence (Q9UM47 whole entry, looked up): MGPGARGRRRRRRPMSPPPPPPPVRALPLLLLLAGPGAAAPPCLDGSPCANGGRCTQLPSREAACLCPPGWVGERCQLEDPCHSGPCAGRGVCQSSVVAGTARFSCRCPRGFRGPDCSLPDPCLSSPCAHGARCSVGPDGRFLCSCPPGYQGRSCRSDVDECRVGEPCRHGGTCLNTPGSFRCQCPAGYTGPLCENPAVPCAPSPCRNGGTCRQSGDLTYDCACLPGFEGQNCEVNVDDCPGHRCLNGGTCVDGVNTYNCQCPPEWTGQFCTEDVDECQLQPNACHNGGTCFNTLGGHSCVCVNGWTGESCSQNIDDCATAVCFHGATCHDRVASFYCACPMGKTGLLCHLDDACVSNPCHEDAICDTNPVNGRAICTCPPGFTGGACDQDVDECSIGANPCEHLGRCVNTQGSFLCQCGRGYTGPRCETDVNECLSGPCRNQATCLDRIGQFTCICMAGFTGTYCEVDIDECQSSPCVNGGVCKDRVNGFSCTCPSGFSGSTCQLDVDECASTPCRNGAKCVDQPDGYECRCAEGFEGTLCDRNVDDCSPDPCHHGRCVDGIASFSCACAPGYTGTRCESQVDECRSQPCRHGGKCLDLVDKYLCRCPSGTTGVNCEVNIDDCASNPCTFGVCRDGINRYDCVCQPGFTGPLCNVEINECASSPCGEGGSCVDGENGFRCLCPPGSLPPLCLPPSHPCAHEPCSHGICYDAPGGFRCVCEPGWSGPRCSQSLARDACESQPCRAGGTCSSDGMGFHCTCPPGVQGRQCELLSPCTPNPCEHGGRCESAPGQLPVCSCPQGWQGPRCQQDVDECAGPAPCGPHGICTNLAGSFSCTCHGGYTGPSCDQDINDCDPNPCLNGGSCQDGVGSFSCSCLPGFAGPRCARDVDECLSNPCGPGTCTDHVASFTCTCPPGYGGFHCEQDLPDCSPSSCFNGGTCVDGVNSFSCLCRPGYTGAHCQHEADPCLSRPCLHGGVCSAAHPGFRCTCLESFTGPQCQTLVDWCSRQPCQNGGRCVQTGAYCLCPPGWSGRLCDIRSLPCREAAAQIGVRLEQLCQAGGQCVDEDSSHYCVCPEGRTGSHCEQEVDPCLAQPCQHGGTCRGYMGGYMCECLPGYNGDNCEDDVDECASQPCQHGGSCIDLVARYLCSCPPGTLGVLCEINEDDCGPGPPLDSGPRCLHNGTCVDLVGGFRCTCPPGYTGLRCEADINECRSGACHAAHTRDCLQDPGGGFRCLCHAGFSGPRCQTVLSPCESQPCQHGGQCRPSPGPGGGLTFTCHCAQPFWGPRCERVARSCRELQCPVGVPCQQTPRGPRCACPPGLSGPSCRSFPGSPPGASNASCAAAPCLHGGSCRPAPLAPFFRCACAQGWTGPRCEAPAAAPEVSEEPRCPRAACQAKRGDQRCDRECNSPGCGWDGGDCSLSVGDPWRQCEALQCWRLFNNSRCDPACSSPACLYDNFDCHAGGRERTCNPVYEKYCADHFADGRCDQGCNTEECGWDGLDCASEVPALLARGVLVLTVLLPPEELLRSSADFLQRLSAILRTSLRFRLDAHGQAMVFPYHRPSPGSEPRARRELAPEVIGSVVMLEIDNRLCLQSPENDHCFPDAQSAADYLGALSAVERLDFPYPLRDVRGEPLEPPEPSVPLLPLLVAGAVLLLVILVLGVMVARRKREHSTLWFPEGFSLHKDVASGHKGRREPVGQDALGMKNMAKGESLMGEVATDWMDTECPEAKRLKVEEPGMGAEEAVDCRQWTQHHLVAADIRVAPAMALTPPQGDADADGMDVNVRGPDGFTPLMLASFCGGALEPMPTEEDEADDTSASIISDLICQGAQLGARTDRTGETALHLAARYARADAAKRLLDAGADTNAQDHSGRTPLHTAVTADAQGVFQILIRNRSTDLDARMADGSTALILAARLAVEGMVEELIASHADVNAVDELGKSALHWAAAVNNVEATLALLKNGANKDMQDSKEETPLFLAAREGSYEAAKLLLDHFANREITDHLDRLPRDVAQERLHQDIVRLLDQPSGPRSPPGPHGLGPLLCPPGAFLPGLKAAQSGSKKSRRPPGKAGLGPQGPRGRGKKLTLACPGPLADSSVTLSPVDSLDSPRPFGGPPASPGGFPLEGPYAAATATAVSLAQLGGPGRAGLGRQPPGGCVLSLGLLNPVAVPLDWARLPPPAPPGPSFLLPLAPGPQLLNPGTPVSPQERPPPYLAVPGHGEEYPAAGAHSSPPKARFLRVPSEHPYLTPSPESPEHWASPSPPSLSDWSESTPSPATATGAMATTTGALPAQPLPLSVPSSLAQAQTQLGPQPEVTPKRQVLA

[10] = small-molecule microarray binders of probe aEGFR, primary screen, biochemical, biotinylated probe, 635/667 nm fluorescence (AID 1097); conditions: higher = more signal;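 also: probe is a biotinylated anti-EGFR antibody binding compounds printed on slides; score combines fluorescence near 667 nm and signal to noise of each spot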
[11] = system: Plasmodium falciparum Sir2 (PF13_0152, Sir2A); assay: pfSir2 binders on small-molecule microarrays, primary screen, biochemical, small-molecule microarray, 635 nm fluorescence (AID 1098); conditions: small-molecule microarray binding, fluorescence 635 nm; higher = more signal;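 also: score merges spot fluorescence intensity with its signal-to-noise ratio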
[12] = small-molecule microarray binders of probe aDKK1, primary screen, biochemical, biotinylated probe, 635/667 nm fluorescence (AID 1099); conditions: higher = more signal;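 also: score merges 667nm spot fluorescence with signal to noise across triplicate slides; reference of the scale not given here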
[13] = small-molecule microarray binders of probe aCHRDL2, primary screen, biochemical, biotinylated probe, 635/667 nm fluorescence (AID 1100); conditions: higher = more signal
[14] = splicing luciferase reporter signal modulators, primary screen, spliceosome inhibition project, cell-based, HEK293, splice +/- reporter (AID 1101); conditions: luminescence, 24 h, higher = more signal, called active from +8 up or from −8 down;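 also: HEK293 cells carrying a splicing-competent luciferase reporter gene; test concentration not given here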
[15] = biological target: Fibroblast growth factor 10 (Homo sapiens) (UniProt O15520); assay: FGF10 binders on small-molecule microarrays, primary screen, biochemical, small-molecule microarray, 635 nm fluorescence (AID 1102); conditions: FGF10 binding, fluorescence 635 nm, higher = more signal
Fibroblast growth factor 10 (Homo sapiens), sequence (O15520 whole entry, looked up): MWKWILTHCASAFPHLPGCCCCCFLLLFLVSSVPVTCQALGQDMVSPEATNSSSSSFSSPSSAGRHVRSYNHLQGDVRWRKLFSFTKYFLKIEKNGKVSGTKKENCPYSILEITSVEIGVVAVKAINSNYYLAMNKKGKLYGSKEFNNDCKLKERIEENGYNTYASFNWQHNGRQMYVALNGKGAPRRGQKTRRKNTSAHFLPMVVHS

[16] = system: glycogen synthase kinase-3 (GSK3A per assay name; protocol says GSK3B); assay: GSK3 binders on small-molecule microarrays, primary screen, biochemical, small-molecule microarray, 635 nm fluorescence, GSK3A (AID 1103); conditions: small-molecule microarray binding, fluorescence 635 nm; higher = more signal; also: the record names both GSK3A and GSK3B
[17] = biological target: Epidermal growth factor receptor (Homo sapiens) (UniProt P00533); assay: EGFR binders on small-molecule microarrays, primary screen, biochemical, small-molecule microarray, 635 nm fluorescence (AID 1104); conditions: EGFR binding, higher = more signal;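 also: score merges 667 nm emission intensity with spot signal to noise over triplicate slides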
Epidermal growth factor receptor (Homo sapiens), sequence (P00533 whole entry, looked up): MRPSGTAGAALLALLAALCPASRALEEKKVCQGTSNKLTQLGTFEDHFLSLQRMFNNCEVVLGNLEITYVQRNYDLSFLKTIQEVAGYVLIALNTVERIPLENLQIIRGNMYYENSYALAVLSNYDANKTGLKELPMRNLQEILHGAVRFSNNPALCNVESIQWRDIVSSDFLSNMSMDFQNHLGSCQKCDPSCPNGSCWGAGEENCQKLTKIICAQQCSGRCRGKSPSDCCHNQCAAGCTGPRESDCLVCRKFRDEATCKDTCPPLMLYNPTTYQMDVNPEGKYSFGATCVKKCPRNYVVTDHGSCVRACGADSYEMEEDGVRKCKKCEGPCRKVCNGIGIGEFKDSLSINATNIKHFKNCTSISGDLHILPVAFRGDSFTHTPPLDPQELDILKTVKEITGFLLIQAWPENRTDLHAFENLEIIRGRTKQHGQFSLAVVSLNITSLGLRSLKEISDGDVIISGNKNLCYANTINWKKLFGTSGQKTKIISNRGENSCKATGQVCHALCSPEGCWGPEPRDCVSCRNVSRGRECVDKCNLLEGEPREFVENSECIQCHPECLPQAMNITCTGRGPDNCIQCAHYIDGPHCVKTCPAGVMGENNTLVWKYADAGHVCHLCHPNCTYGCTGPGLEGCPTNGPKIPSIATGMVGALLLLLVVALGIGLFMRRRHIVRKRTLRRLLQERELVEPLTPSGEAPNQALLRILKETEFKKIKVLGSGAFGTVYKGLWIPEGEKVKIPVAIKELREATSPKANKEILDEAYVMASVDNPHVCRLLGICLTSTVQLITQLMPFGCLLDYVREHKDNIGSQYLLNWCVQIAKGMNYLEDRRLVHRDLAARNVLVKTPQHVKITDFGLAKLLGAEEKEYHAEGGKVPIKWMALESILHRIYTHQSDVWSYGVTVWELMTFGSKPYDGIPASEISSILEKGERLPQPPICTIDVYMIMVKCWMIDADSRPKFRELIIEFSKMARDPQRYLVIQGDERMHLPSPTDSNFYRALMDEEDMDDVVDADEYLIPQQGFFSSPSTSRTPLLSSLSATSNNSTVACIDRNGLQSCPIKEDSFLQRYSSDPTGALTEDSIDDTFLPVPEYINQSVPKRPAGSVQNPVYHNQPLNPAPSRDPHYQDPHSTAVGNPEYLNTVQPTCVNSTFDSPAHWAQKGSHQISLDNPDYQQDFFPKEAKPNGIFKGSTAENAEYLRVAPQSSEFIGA

[18] = biological target: Follistatin-related protein 3 (Homo sapiens) (UniProt O95633); assay: FSTL3 binders on small-molecule microarrays, primary screen, biochemical, small-molecule microarray, 635 nm fluorescence (AID 1105); conditions: FSTL3 binding, higher = more signal;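 also: score merges emission near 667 nm and signal to noise per printed spot across three slides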
Follistatin-related protein 3 (Homo sapiens), sequence (O95633 whole entry, looked up): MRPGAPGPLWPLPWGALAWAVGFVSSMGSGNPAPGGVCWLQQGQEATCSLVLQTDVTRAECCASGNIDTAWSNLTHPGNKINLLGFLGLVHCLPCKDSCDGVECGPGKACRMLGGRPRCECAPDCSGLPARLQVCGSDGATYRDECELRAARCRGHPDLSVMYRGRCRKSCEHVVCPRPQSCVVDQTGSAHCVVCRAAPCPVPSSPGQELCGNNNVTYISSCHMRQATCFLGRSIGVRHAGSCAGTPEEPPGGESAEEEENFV

[19] = biological target: Dickkopf-related protein 1 (Homo sapiens) (UniProt O94907); assay: DKK1 binders on small-molecule microarrays, primary screen, biochemical, small-molecule microarray, 635 nm fluorescence scan (AID 1106); conditions: DKK1 binding, higher = more signal;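 also: score merges emission near 667 nm with signal to noise over three replicate slides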
Dickkopf-related protein 1 (Homo sapiens), sequence (O94907 whole entry, looked up): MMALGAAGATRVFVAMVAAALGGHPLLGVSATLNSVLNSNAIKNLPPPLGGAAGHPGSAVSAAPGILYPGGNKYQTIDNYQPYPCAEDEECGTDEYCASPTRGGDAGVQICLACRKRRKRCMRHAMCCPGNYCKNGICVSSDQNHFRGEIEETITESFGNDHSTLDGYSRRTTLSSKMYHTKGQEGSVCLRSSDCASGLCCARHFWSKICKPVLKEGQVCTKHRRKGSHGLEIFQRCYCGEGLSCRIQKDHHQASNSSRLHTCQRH

[20] = system: Inhibin beta A chain (activin A); assay: INHBA (activin A) binders on microarrays, primary screen, biochemical, small-molecule microarray, 635 nm fluorescence scan (AID 1107); conditions: small-molecule microarray binding, higher = more signal;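 also: mouse activin A protein probed at 4.33 µg/mL on printed slides; score merges bound-protein fluorescence near 667 nm with spot signal-to-noise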

SMILES	composite z-score [1]	z-score [2]	z-score [3]	z-score [4]	composite z-score [5]	z-score [6]	composite z-score [7]	composite z-score [8]	composite z-score [9]	composite z-score [10]	composite z-score [11]	composite z-score [12]	composite z-score [13]	z-score [14]	composite z-score [15]	composite z-score [16]	composite z-score [17]	composite z-score [18]	composite z-score [19]	composite z-score [20]
CO[C@H]1O[C@H](CO)[C@@H](OC(=O)Nc2ccccc2-c2ccccc2)[C@H](OC(=O)Nc2ccccc2)[C@H]1OC(=O)Nc1ccccc1	1.54	1.81 (inactive)	1.21 (inactive)	5.33 (inactive)	3.12	0.517 (inactive)	0.208	1.2	1.1	0.0903	1.43	0.821	0.886	-0.299 (inactive)	1.45	1.33	0.41	1.41	0.993	0.352
COCCCN1C(=O)[C@@]2(c3ccc([N+](=O)[O-])cc3)CC(=O)N(CC34CC5CC(CC(C5)C3)C4)[C@@H]2c2ccc(CO)cc21	1.27	0.222 (inactive)	0.432 (inactive)	-1.33 (inactive)	2.07	-0.0011 (inactive)	-0.159	0.432	-0.182	-0.115	1.47	-0.183	-0.0705	-0.515 (inactive)	0.329	0.541	-0.557	0.458	-0.104	0.405
COc1cc(CO)cc(I)c1O[C@H]1C=C(C(=O)NCCO)C[C@@H](NC2CCCCCC2)[C@@H]1O	1.53	0.543 (inactive)	-8.18 (active)	-0.397 (inactive)	1.86	1.37 (inactive)	-0.166	1.22	1.01	-0.0564	0.515	-0.168	-0.675	-0.51 (inactive)	1.38	1.16	0.44	1.29	0.772	0.0403
COCCOC(=O)N1C(=O)[C@@]2(c3cc(C#CCCO)ccc31)[C@H](C(N)=O)[C@H]1C(=O)O[C@H](c3ccccc3)[C@H](c3ccccc3)N1[C@@H]2c1ccccc1OCCO	1.54	1.85 (inactive)	1.17 (inactive)	3.4 (inactive)	2.15	-0.497 (inactive)	0.319	0.989	1.15	0.105	1.59	0.7	0.694	-0.871 (inactive)	0.738	1.3	0.375	0.911	0.403	0.042
CC(C)[Si](C#CCCc1ccccc1)(O[C@H](c1ccccc1)c1cn(Cc2ccccc2)nn1)C(C)C	1.25	-1.17 (inactive)	-12.3 (active)	-0.778 (inactive)	0.958	0.791 (inactive)	-0.0095	0.797	1.13	0.0276	0.431	-0.069	-0.496	0.105 (inactive)	0.559	1.28	0.618	0.773	0.611	0.152
